Publication PMC5540273 (PLoS ONE, 2017)

What was measured:
Details in all cases: concentration: 1 μM, replicates: in singlicate; n = 1
[1] = test system: T1, RSK2(Kin.Dom.2-C-terminal)
T1 construct: gene RPS6KA3

[2] = test system: T2, RSK3(Kin.Dom.1-N-terminal)
T2 construct: gene RPS6KA2

[3] = test system: T3, RSK3(Kin.Dom.2-C-terminal)
T3 construct: gene RPS6KA2

[4] = test system: T4, RSK4(Kin.Dom.1-N-terminal)
T4 construct: gene RPS6KA6

[5] = test system: T5, RSK4(Kin.Dom.2-C-terminal)
T5 construct: gene RPS6KA6

[6] = test system: S6K1
[7] = test system: SBK1
[8] = test system: SGK2
[9] = test system: SGK3
[10] = test system: SGK
[11] = test system: SIK2
[12] = test system: SIK
[13] = test system: SLK
[14] = test system: T6, SNARK
T6 construct: gene NUAK2

[15] = test system: SNRK
[16] = test system: SRC
[17] = test system: SRMS
[18] = test system: SRPK1
[19] = test system: SRPK2
[20] = test system: SRPK3
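Note: KINOMEscan kinase panel screen.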

Row | Structure (SMILES) | %Inh [1] | %Inh [2] | %Inh [3] | %Inh [4] | %Inh [5] | %Inh [6] | %Inh [7] | %Inh [8] | %Inh [9] | %Inh [10] | %Inh [11] | %Inh [12] | %Inh [13] | %Inh [14] | %Inh [15] | %Inh [16] | %Inh [17] | %Inh [18] | %Inh [19] | %Inh [20]
1 | Fc1cc(Cl)ccc1Nc1ccnc2cc(I)ccc12 [GW551191] | 32% | 0% | 0% | 0% | 87% | 4% | 19% | 4% | 0% | 8% | 49% | 29% | 0% | 0% | 0% | 0% | 0% | 7% | 0% | 8%
2 | Cc1ccc(NC(=O)Nc2cc(C(C)(C)C)nn2-c2ccccc2)cc1 [GSK1014915] | 0% | 18% | 11% | 0% | 44% | 10% | 7% | 8% | 0% | 0% | 4% | 0% | 44% | 0% | 0% | 2% | 0% | 21% | 0% | 2%
3 | COc1cccc(NC(=O)NC2CCN(c3ccnc(Nc4ccc(F)cc4)n3)C2)c1 (stereo not shown) [GSK1379721] | 30% | 5% | 2% | 0% | 0% | 0% | 2% | 0% | 0% | 5% | 0% | 0% | 0% | 0% | 0% | 0% | 0% | 0% | 5% | 0%
4 | CCCc1ccc(S(=O)(=O)NC2CCN(c3ccnc(Nc4ccc(F)cc4)n3)C2)cc1 (stereo not shown) [GSK1379715] | 20% | 13% | 0% | 0% | 0% | 0% | 5% | 0% | 0% | 0% | 0% | 0% | 0% | 0% | 0% | 48% | 0% | 0% | 17% | 6%
5 | COc1cc2nccc(Nc3ccc(NC(=O)c4ccc(C)cc4)c(O)c3)c2cc1OC.Cl [GW440132] | 4% | 4% | 0% | 0% | 0% | 0% | 10% | 5% | 0% | 0% | 0% | 16% | 44% | 0% | 0% | 20% | 71% | 18% | 0% | 0%
6 | Fc1cc(Cl)ccc1Nc1ccnc2cc(-c3ccc(CN4CCCCC4)o3)ccc12 [GW560116] | 25% | 0% | 24% | 0% | 88% | 29% | 2% | 0% | 0% | 3% | 22% | 9% | 0% | 0% | 0% | 90.8% | 0% | 0% | 35% | 0%
7 | CCn1c(-c2cccnc2O)nc2cnccc21 [SB-736715] | 1% | 0% | 13% | 0% | 15% | 5% | 0% | 0% | 0% | 0% | 0% | 0% | 0% | 0% | 0% | 0% | 0% | 0% | 0% | 20%
8 | COC(=O)c1c(-c2ccccc2)c2cc(OC)ccc2c(=O)n1Cc1ccccc1 | 41% | 8% | 21% | 0% | 27% | 8% | 2% | 0% | 16% | 0% | 6% | 1% | 0% | 12% | 1% | 8% | 0% | 5% | 9% | 11%
9 | Cc1cccc(-c2nc(Nc3cccc(C(N)=O)c3)c3ccccc3n2)n1 [GW876019] | 49% | 2% | 27% | 0% | 9% | 8% | 0% | 0% | 0% | 0% | 63% | 14% | 14% | 0% | 0% | 0% | 33% | 17% | 23% | 4%
10 | COc1cc(Nc2nccc(N3CCC(NC(=O)Nc4cc(C)ccc4C)C3)n2)cc(OC)c1OC (stereo not shown) [GSK1379762] | 2% | 9% | 0% | 0% | 14% | 3% | 6% | 12% | 0% | 0% | 6% | 0% | 23% | 23% | 0% | 24% | 0% | 53% | 0% | 29%
11 | Cc1ccc(-c2cc(-c3c[nH]nc3-c3ccccn3)ccn2)cc1 [GW684088] | 30% | 0% | 25% | 0% | 62% | 5% | 4% | 0% | 4% | 0% | 0% | 0% | 0% | 0% | 0% | 0% | 9% | 13% | 52% | 0%
12 | C[C@@H]1CCCCN1c1cc(-c2ccc3c(N)n[nH]c3c2)nc(N)n1 [GSK2258759] | 0% | 0% | 19% | 0% | 24% | 0% | 0% | 0% | 3% | 0% | 0% | 0% | 0% | 2% | 0% | 0% | 0% | 0% | 0% | 0%
13 | COc1ccc(Nc2nccc(-c3cccc(NC(=O)c4cc5cc(F)ccc5[nH]4)c3)n2)cc1 [GSK1229782] | 0% | 1% | 0% | 0% | 24% | 16% | 18% | 0% | 0% | 6% | 1% | 17% | 29% | 33% | 0% | 63% | 0% | 44% | 18% | 0%
14 | Cc1csc(-c2nc(Nc3ccncc3)c3ccccc3n2)n1 [GW869640] | 45% | 15% | 3% | 44% | 40% | 32% | 51% | 0% | 13% | 39% | 1% | 4% | 22% | 26% | 20% | 8% | 25% | 0% | 0% | 39%
15 | CC(C)(C)c1ccc(C(=O)Nc2cn3cc(-c4cccnc4)ccc3n2)cc1 | 0% | 13% | 36% | 4% | 47% | 11% | 23% | 0% | 13% | 0% | 25% | 22% | 19% | 5% | 20% | 3% | 0% | 15% | 0% | 0%
16 | NC(=O)c1nnc2ccccc2c1N | 13% | 19% | 0% | 33% | 44% | 14% | 1% | 13% | 44% | 0% | 6% | 9% | 0% | 67% | 14% | 6% | 0% | 45% | 0% | 32%
17 | Nc1nc(-c2nccs2)c(-c2ccnc3ccccc23)s1 [GW693542] | 88% | 0% | 0% | 0% | 50% | 0% | 9% | 0% | 6% | 0% | 0% | 0% | 9% | 8% | 0% | 0% | 0% | 20% | 0% | 31%
18 | Cc1cccc(-c2nc(Nc3ccc4[nH]ncc4c3)c3ccccc3n2)n1 [GW857175] | 23% | 14% | 1% | 35% | 15% | 26% | 5% | 6% | 9% | 25% | 0% | 0% | 16% | 15% | 10% | 28% | 25% | 16% | 0% | 28%
19 | Cc1cc(-c2ccc3c(c2)CC[C@@H](N[C@@H](C)c2ccccc2)C3)cnc1N.Cl [GW412617] | 47% | 15% | 0% | 23% | 0% | 4% | 17% | 0% | 0% | 2% | 3% | 12% | 29% | 8% | 0% | 4% | 0% | 24% | 0% | 9%
20 | CN1C(=O)C(Nc2ccc(Cl)c(C(=O)O)c2)=C(c2ccc(Cl)cc2)C1=O [SB-404290] | 8% | 0% | 1% | 33% | 0% | 53% | 24% | 9% | 19% | 13% | 0% | 0% | 13% | 8% | 0% | 0% | 19% | 20% | 12% | 15%
